Inconclusive results are not listed. The source made the active and inactive calls. The call rests on the fitted dose curve; in most records, active means well fitted curve in the direction sought with a large enough effect; inconclusive means small, poorly fitted or top-dose-only effect, or another doubt; inactive means no such curve, though single readings can be large; an effect the other way counts as inactive or inconclusive.
Key:
[1] = qHTS of pediatric cancer cell lines to identify multiple opportunities for drug repurposing: Primary screen for BT-37 cells (AID 1347094);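 further: series mostly up to about 57 µM; plate controls were DMSO for no effect and bortezomib for full effect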
Summary of the method: (§1)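 Quantitative HTS format: each compound titrated (MIPE 11 points from 0.78 nM, NPC 8 points from 0.59 nM) onto cells plated 5 hours earlier. After 48 h at 37 degrees C, CellTiter-Glo luminescence was recorded.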

[2] = qHTS of pediatric cancer cell lines to identify multiple opportunities for drug repurposing: Primary screen for NB-EBc1 cells (AID 1347095);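 further: plate controls were DMSO neutral control for no effect and bortezomib for full effect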
Summary of the method: as §1

[3] = qHTS of pediatric cancer cell lines to identify multiple opportunities for drug repurposing: Primary screen for U-2 OS cells (AID 1347096);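 further: plate controls were DMSO wells for no effect and bortezomib positive control wells for full effect; nearly all actives have a fitted effect of over 50% in size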
Summary of the method: (§2)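 Viability after 48 h compound treatment at 37C, 500-1,000 cells/well, read as ATP luminescence with CellTiter-Glo. Primary screens used 11-point (MIPE, 0.78 nM-46 µM) or 8-point (NPC, 0.59 nM-46 µM) final concentrations; follow-up screens used 11-point dilutions.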

[4] = qHTS of pediatric cancer cell lines to identify multiple opportunities for drug repurposing: Primary screen for Saos-2 cells (AID 1347097); further: on the % scale 0 is the no-effect control and ±100 the full control effect; nearly all actives have a fitted effect of over 40% in size
Summary of the method: as §1

[5] = qHTS of pediatric cancer cell lines to identify multiple opportunities for drug repurposing: Primary screen for SK-N-SH cells (AID 1347098);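 further: DMSO served as neutral control and bortezomib at 2.3 µM as positive control; on the % scale 0 is the no-effect control and ±100 the full control effect; nearly all actives have a fitted effect of over 65% in size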
Summary of the method: (§3)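 Cells (500-1,000/well) rested 5 h, then received compounds for 48 h; metabolically active cells were measured by CellTiter-Glo luminescence. Final concentrations spanned up to 46 µM (MIPE, 11-point) or 0.59 nM-46 µM (NPC, 8-point) in primary screens, 11-point in follow-ups.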

[6] = qHTS of pediatric cancer cell lines to identify multiple opportunities for drug repurposing: Primary screen for NB1643 cells (AID 1347099);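 further: plate controls were DMSO neutral control for no effect and bortezomib positive control for full effect; nearly all actives have a fitted effect of over 50% in size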
Summary of the method: as §1

[7] = qHTS of pediatric cancer cell lines to identify multiple opportunities for drug repurposing: Primary screen for LAN-5 cells (AID 1347100);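 further: plate controls were DMSO neutral control for no effect and bortezomib positive control for full effect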
Summary of the method: as §2

[8] = qHTS of pediatric cancer cell lines to identify multiple opportunities for drug repurposing: Primary screen for BT-12 cells (AID 1347101);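 further: plate controls were DMSO for no effect and bortezomib positive control for full effect; nearly all actives have a fitted effect of over 25% in size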
Summary of the method: as §3

[9] = qHTS of pediatric cancer cell lines to identify multiple opportunities for drug repurposing: Primary screen for Rh18 cells (AID 1347102); further: on the % scale 0 is the no-effect control and ±100 the full control effect; nearly all actives have a fitted effect of over 65% in size
Summary of the method: as §2

[10] = qHTS of pediatric cancer cell lines to identify multiple opportunities for drug repurposing: Primary screen for OHS-50 cells (AID 1347103);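 further: plate controls were DMSO neutral control for no effect and bortezomib positive control for full effect; nearly all actives have a fitted effect of over 40% in size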
Summary of the method: as §3

[11] = qHTS of pediatric cancer cell lines to identify multiple opportunities for drug repurposing: Primary screen for RD cells (AID 1347104);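 further: plate controls were DMSO for no effect and bortezomib for full effect; nearly all actives have a fitted effect of over 55% in size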
Summary of the method: as §1

[12] = qHTS of pediatric cancer cell lines to identify multiple opportunities for drug repurposing: Primary screen for MG 63 (6-TG R) cells (AID 1347105); further: on the % scale 0 is the no-effect control and ±100 the full control effect; nearly all actives have a fitted effect of over 50% in size
Summary of the method: as §1

[13] = qHTS of pediatric cancer cell lines to identify multiple opportunities for drug repurposing: Primary screen for control Hh wild type fibroblast cells (AID 1347106);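 further: series mostly up to about 46 µM; on the % scale 0 is the no-effect control and ±100 the full control effect; a drop in luminescence marks cytotoxicity and a rise apparent proliferation; nearly all actives have a fitted effect of over 55% in size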
Summary of the method: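 Cells (500-1,000/well) in growth media were settled 5 h at 37 degrees C, then given compounds for 48 h. Viability was read as CellTiter-Glo luminescence. Primary runs used MIPE at 11 points (0.78 nM-46 µM) and NPC at 8 points (0.59 nM-46 µM); follow-ups used 11 points.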

[14] = qHTS of pediatric cancer cell lines to identify multiple opportunities for drug repurposing: Primary screen for Rh30 cells (AID 1347107); further: series mostly up to about 46 µM; on the % scale 0 is the no-effect control and ±100 the full control effect; nearly all actives have a fitted effect of over 75% in size
Summary of the method: as §2

[15] = qHTS of pediatric cancer cell lines to identify multiple opportunities for drug repurposing: Primary screen for Rh41 cells (AID 1347108);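 further: series mostly up to about 46 µM; luminescence drop marks cytotoxic hits; nearly all actives have a fitted effect of over 70% in size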
Summary of the method: as §1

O=C1NS(=O)(=O)c2ccccc21
inactive: Potency [1] | Potency [2] | Potency [3] | Potency [4] | Potency [5] | Potency [6] | Potency [7] | Potency [8] | Potency [9] | Potency [10] | Potency [11] | Potency [12] | outcome [13] | outcome [14] | Potency [15]

CC(C)(C)NCC(O)COc1ccc(NC(=O)NC2CCCCC2)cc1 (centres undefined)
inactive: Potency [1] | Potency [2] | Potency [3] | Potency [4] | Potency [5] | Potency [6] | Potency [7] | Potency [8] | Potency [9] | Potency [11] | Potency [12] | outcome [13] | outcome [14] | Potency [15]

CCCn1cnc2c1c(=O)n(CCCCC(C)=O)c(=O)n2C
inactive: Potency [1] | Potency [2] | Potency [3] | Potency [4] | Potency [5] | Potency [6] | Potency [7] | Potency [8] | Potency [9] | Potency [11] | Potency [12] | outcome [13] | outcome [14] | Potency [15]

Cc1ncc([N+](=O)[O-])n1CC(O)CCl (centres undefined)
inactive: Potency [1] | Potency [2] | Potency [3] | Potency [4] | Potency [5] | Potency [6] | Potency [7] | Potency [8] | Potency [9] | Potency [10] | Potency [11] | Potency [12] | outcome [13] | outcome [14] | Potency [15]

CC[C@@]1(c2ccccc2)NC(=O)N(C)C1=O
inactive: Potency [1] | Potency [2] | Potency [3] | Potency [4] | Potency [5] | Potency [6] | Potency [7] | Potency [8] | Potency [9] | Potency [11] | Potency [12] | outcome [13] | outcome [14] | Potency [15]

CN1[C@@H]2CC[C@H]1CC(OC(=O)C(O)c1ccccc1)C2 (some centres undefined)
inactive: Potency [1] | Potency [2] | Potency [3] | Potency [4] | Potency [5] | Potency [6] | Potency [7] | Potency [8] | Potency [9] | Potency [10] | Potency [11] | Potency [12] | outcome [13] | outcome [14] | Potency [15]

CC(=O)CCC(=O)O
inactive: Potency [1] | Potency [2] | Potency [3] | Potency [4] | Potency [5] | Potency [6] | Potency [7] | Potency [8] | Potency [9] | Potency [10] | Potency [11] | Potency [12] | outcome [13] | outcome [14] | Potency [15]

O=S(=O)(O)NC1CCCCC1
inactive: Potency [1] | Potency [2] | Potency [3] | Potency [4] | Potency [5] | Potency [6] | Potency [7] | Potency [8] | Potency [9] | Potency [10] | Potency [11] | Potency [12] | outcome [13] | outcome [14] | Potency [15]

CN(C)CCN(Cc1ccccc1)c1ccccn1
inactive: Potency [1] | Potency [2] | Potency [3] | Potency [4] | Potency [5] | Potency [6] | Potency [7] | Potency [8] | Potency [9] | Potency [11] | Potency [12] | outcome [13] | outcome [14] | Potency [15]

CC(=O)Nc1ccc(/C=N/NC(N)=S)cc1
inactive: Potency [1] | Potency [2] | Potency [3] | Potency [4] | Potency [5] | Potency [6] | Potency [7] | Potency [8] | Potency [9] | Potency [11] | Potency [12] | outcome [13] | outcome [14] | Potency [15]

O=C(O)c1ccccc1-c1ccc(C(F)(F)F)cc1
inactive: Potency [1] | Potency [2] | Potency [3] | Potency [4] | Potency [5] | Potency [6] | Potency [7] | Potency [8] | Potency [9] | Potency [10] | Potency [11] | Potency [12] | outcome [13] | outcome [14] | Potency [15]

CC(O)CN(CCN(CC(C)O)CC(C)O)CC(C)O (centres undefined)
inactive: Potency [1] | Potency [2] | Potency [3] | Potency [4] | Potency [5] | Potency [6] | Potency [7] | Potency [8] | Potency [9] | Potency [11] | Potency [12] | outcome [13] | outcome [14] | Potency [15]

NCCNCCNCCNCCN
inactive: activity change, negative = cytotoxic [1] 7.77% [at 11.5 µM] | activity change, negative = cytotoxic [2] 2.04% [at 9.22 µM] | activity change, negative = cytotoxic [3] -3.22% [at 9.22 µM] | activity change, negative = cytotoxic [4] -19.8% [at 9.22 µM] | activity change, negative = cytotoxic [5] -8.89% [at 11.4 µM] | activity change, negative = cytotoxic [6] 0.713% [at 9.22 µM] | activity change, negative = cytotoxic [7] -15.5% [at 9.22 µM] | activity change, negative = cytotoxic [8] 0.69% [at 11.5 µM] | activity change, negative = cytotoxic [9] -4.13% [at 9.22 µM] | activity change, negative = cytotoxic [10] -3.79% [at 11.5 µM] | activity change, negative = cytotoxic [11] -3.51% [at 9.22 µM] | activity change, negative = cytotoxic [13] -0.844% [at 9.22 µM] | activity change, negative = cytotoxic [14] 7.05% [at 9.22 µM] | activity change, negative = cytotoxic [15] 10.3% [at 9.22 µM]

OC[C@H]1O[C@@H](O[C@@H]2[C@@H](CO)O[C@](O)(CO)[C@H]2O)[C@H](O)[C@@H](O)[C@H]1O
inactive: Potency [1] | Potency [2] | Potency [3] | Potency [4] | Potency [5] | Potency [6] | Potency [7] | Potency [8] | Potency [9] | Potency [11] | Potency [12] | outcome [13] | outcome [14] | Potency [15]

Cn1cc[nH]c1=S
inactive: Potency [1] | Potency [2] | Potency [3] | Potency [4] | Potency [5] | Potency [6] | Potency [7] | Potency [8] | Potency [9] | Potency [11] | Potency [12] | outcome [13] | outcome [14] | Potency [15]

c1ccc(CN(CC2=NCCN2)c2ccccc2)cc1
inactive: Potency [1] | Potency [2] | Potency [3] | Potency [4] | Potency [5] | Potency [6] | Potency [7] | Potency [8] | Potency [9] | Potency [10] | Potency [12] | outcome [13] | outcome [14] | Potency [15]

CC(C)(O)c1ccccc1CC[C@@H](SCC1(CC(=O)O)CC1)c1cccc(/C=C/c2ccc3ccc(Cl)cc3n2)c1
inactive: Potency [1] | Potency [2] | Potency [3] | Potency [4] | Potency [5] | Potency [6] | Potency [7] | Potency [8] | Potency [9] | Potency [11] | Potency [12] | outcome [13] | outcome [14] | Potency [15]

Reference: PubChem BioAssay (NCATS)
